Rows were chosen to be rich in hits. Some 5.7% of all compounds tested hit in one or more screens of this group.
MPTP inh – inhibitors of mitochondrial permeability transition pore | inhibition, % at 10 µM | AID 602449 | hit rate 1.4% among 360,000 | isolated mouse mitochondria, Ca2+ swelling absorbance, 30 min;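 active = inhibition of 50% or more, scaled per plate between neutral and stimulator controls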;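 also: 0% = DMSO wells given calcium and 100% = 1 mM EGTA wells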
FAS TE block – FAS thioesterase (human) inhibition; P49327; recombinant FAS-TE, OMFH fluorogenic substrate, fluorescence endpoint; inhibition, % at 15 µM; hit rate 0.67% among 360,000;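 active = compounds whose normalised, plate-corrected inhibition of enzyme fluorescence in the single-dose primary screen is 50% or more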;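 also: 0% = DMSO with enzyme and 100% = substrate without enzyme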
GRIN3A LBD mod – NR3A (human) ligand-binding domain modulation; NR3A LBD differential scanning fluorimetry, Tm shift; 0% = protein alone, 100% = glycine-bound protein; Tm shift relative to glycine control, % at 25 µM; hit rate 2.5% among 340,000; AID 1259313;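 active = melting temperature shift of at least 10% of the positive control shift, at one fixed dose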
rCAG RNA binder – binds r(CAG) RNA repeats | r(CAG) RNA repeat, TO-PRO-1 dye displacement fluorescence | inhibition, % at 3 µM | hit rate 1.3% among 370,000;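 active = inhibition above the plate cutoff, the mean of all test compounds on that plate plus 3 SD, cut at about 35% in these data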;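 also: 0% = DMSO alone and 100% = 100 µM mitoxantrone as full dye displacement; higher means more dye released from RNA so lower well fluorescence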
Myeloid diff MLP – compounds promoting myeloid differentiation. ER-HoxA9 myeloid progenitors, lysozyme-GFP differentiation, flow cytometry. calls only at 10 µM. hit rate 1% among 360,000. AID 624256;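 active = normalized GFP-positive differentiation at or above the plate's own cutoff, the solvent-only control mean plus 3 SD; inconclusive = no clear call, values can overlap the other calls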;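 also: cells exposed to compound for four days before flow analysis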
FAS-TE inh conf – confirmation of human fatty acid synthase thioesterase inhibitors; shares compounds with FAS TE block; recombinant FAS-TE, OMFH fluorogenic substrate, fluorescence; inhibition, % at 15 µM; hit rate 45% among 2,300; AID 624325;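 active = compounds inhibiting the enzyme by at least 50% at 15 µM in any one of the replicates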;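 also: 0% = enzyme with DMSO only and 100% = wells lacking enzyme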
* marks the source's active call; other numbers are inactive results; i = inactive; ? = inconclusive; / = no result given; + = active, no number.

SMILES	MPTP inh	FAS TE block	GRIN3A LBD mod	rCAG RNA binder	Myeloid diff MLP	FAS-TE inh conf
CCOc1ccc(NS(=O)(=O)c2ccc(C(=O)N3CCCCCC3)cc2)cc1	25	2	0	-1	i	/
CN(CCc1ccccc1)C(=O)c1ccc(NC(=O)Cc2ccc(NC(=O)C3CCCN(S(=O)(=O)c4cccc([N+](=O)[O-])c4)C3)cc2)cc1 (stereo not drawn)	1	72*	9	5	i	22
COc1cccc(CN(C)C(=O)[C@@H](Cc2ccccc2)NC(=O)[C@H]2O[C@@H](n3ccc(=O)[nH]c3=O)[C@H](O)[C@@H]2O)c1	/	/	/	1	/	/
Fc1cccc(Cn2ccc3ccc(-c4ccc5ccn(Cc6ccccc6)c5c4)cc32)c1	/	/	/	17	/	/
O=C1NC(=S)NC1(c1ccccc1)c1ccccc1	-2	-5	1	3	i	/
CCOC(=O)C1CCN(C(=O)c2ccc3c(=O)n4nc(Nc5cc(C)ccc5C)sc4nc3c2)CC1	-1	55*	-4	3	?	25
Cc1ccc(S(=O)(=O)N2CCN(C(=O)C(C)Cn3nc(C)c(C)c3C)CC2)cc1 (stereo not drawn)	1	0	-1	-3	i	/
C#CCN(C[C@H]1[C@H](OC(=O)NCc2ccc(OC)c(OC)c2)[C@H](OC(=O)NCc2ccc(OC)c(OC)c2)C[C@H]2C(=O)N(c3ccccc3)C(=O)[C@@H]12)S(=O)(=O)c1ccc(C)cc1	1	71*	/	19	i	25
COc1ccc(NC(=O)O[C@@H](C)[C@@H]2CN3CCc4c([nH]c5ccc(-c6ccc(OC)cc6)cc45)[C@@H]3C[C@@H]2N(C)C(=O)Nc2ccc(OC)cc2)cc1	1	54*	/	17	i	14
CCOC(=O)[C@@H]1[C@H]2COc3ccc(Br)cc3[C@@H]2N2C(=O)N(c3ccc(C(F)(F)F)cc3)C(=O)[C@]12C	2	58*	2	0	i	23
Cc1noc(C)c1C(=O)OCC(=O)NC(=O)NC12CC3CC(CC(C3)C1)C2	1	6	-3	-4	i	/
O=C(CSc1ccc(Cl)cc1)N1CCN(c2ncc(C(F)(F)F)cc2Cl)CC1	18	53*	-4	4	i	25
O=C(O)COc1ccc(/C=N/NC(=O)c2ccccc2Br)cc1	0	-7	-2	/	i	/
Cc1cc(NC(=O)C(C)SCC(=O)N(C)Cc2ccccc2F)no1 (stereo not drawn)	0	-3	1	-3	i	/
COc1ccc(NC(=O)Nc2cccc3c2O[C@H](CN(C)C(=O)NC2CCCCC2)[C@@H](C)CN([C@H](C)CO)C3=O)cc1	-1	78*	1	0	i	71*
COC(=O)c1cc2c(c3c4cc(F)ccc4n(S(=O)(=O)c4cccc(C)c4)c13)C(=O)N(Cc1ccco1)C2	/	/	/	26	/	/
O=C(CNc1cc(S(=O)(=O)N2CCCC2)ccc1OCC(F)(F)F)Nc1ccc(SC(F)F)cc1	14	65*	-5	4	i	56*
Cc1onc(-c2ccccc2)c1C(=O)NNC(=O)c1ccccc1	2	-7	2	2	i	/
O=C(CCN1C(=O)/C(=C/c2ccccc2Cl)SC1=S)Nc1cccnc1	4	62*	-6	4	i	3
Cc1nnc(NC(=O)c2ccc(S(=O)(=O)N3CC(C)CC(C)C3)cc2)o1 (stereo not drawn)	-1	-10	-2	9	i	/
CC#CCN1c2ccccc2[C@]23C[C@@H](C(=O)OC)N(C(=O)NCCBr)C2=NC(C(=O)OC)=C(C(=O)OC)[C@H]13	-1	64*	-3	5	i	29
COC(=O)N1C(=O)[C@](Cc2ccccc2)(c2ccccc2)N1C(=O)OC	1	63*	13*	4	i	75*
COc1ccc(C2C3=C(CCCC3=O)NC3=C2C(=O)c2ccccc23)cc1 (stereo not drawn)	8	6	1	11	i	/
C[C@]12C(=O)N(c3ccc(Br)cc3)C(=O)N1[C@H]1c3ccccc3OC[C@@H]1[C@H]2c1ccccc1	1	85*	3	10	i	-7
COc1ccc(CNS(=O)(=O)c2cc(Cl)ccc2N2CC[C@@H](O)C2)cc1	/	/	/	4	/	/
SMILES	MPTP inh	FAS TE block	GRIN3A LBD mod	rCAG RNA binder	Myeloid diff MLP	FAS-TE inh conf
CCOC1=C2[C@H](c3ccccc3)N(S(=O)(=O)c3ccc(C)cc3)C(C(C)(C)C)[C@H]2n2c(=O)n(-c3ccccc3)c(=O)n2C1 (stereo partly drawn)	3	89*	/	8	i	28
CCCCCC(=O)Nc1cccc(C2=NOC3(C2)C[C@@H](C(N)=O)N(C(=O)C2(C)CC2)C3)c1 (stereo partly drawn)	0	-4	3	-3	i	/
C=CCN=C1NC(CCc2ccccc2)C(C(=O)OC)=C(C)N1C (stereo not drawn)	/	/	/	4	/	/
Cc1cccc(C)c1C(O)c1ncc(-c2ccc(F)cc2)[nH]1 (stereo not drawn)	1	1	/	/	i	/
CCc1cccc2sc(N3CCN(C(=O)c4ccc([N+](=O)[O-])o4)CC3)nc12	-1	52*	-7	/	?	40*
O=C(OCC(=O)N1CCc2ccccc2C1)c1ccc(Cl)c([N+](=O)[O-])c1	0	72*	1	2	i	71*
S=C(NCCCN1CCOCC1)NCCCN1CCOCC1	0	-10	3	-2	i	/
CN1C(=O)/C(=C/c2ccc(OC(=O)c3ccco3)cc2)SC1=S	7	0	1	1	i	/
Cc1ccc(-c2cc(C(=O)Nc3ccc(S(=O)(=O)Nc4nc(C)cc(C)n4)cc3)c3ccccc3n2)cc1	-1	-7	-1	8	i	/
COc1ccc(C2/C(=C(/O)c3ccc(C)cc3)C(=O)C(=O)N2C)c(OC)c1 (stereo not drawn)	1	-4	-2	2	i	/
C[C@@H](NC(=O)c1[nH]cnc1C(=O)Nc1ccc(Cl)cc1)c1ccccc1	0	64*	-1	23	i	63*
Cc1ccc([N+](=O)[O-])cc1NC(=O)CN(C1CCCCC1)S(=O)(=O)c1ccc(Cl)cc1	-8	54*	-3	9	i	19
CC[C@]1(c2cccc(C)c2)C(=O)N(C(=O)OC)N1C(=O)OC	-2	62*	4	1	i	59*
COC(=O)[C@]12C[C@H](CC(=O)NCCc3ccccc3OC)C(=O)N(CCC3=CCCCC3)C1=C[C@H](COCc1ccccc1)O[C@@H]2C	/	/	/	8	/	/
CCCCN(C)C(=O)CSc1nnc(-c2cc(OC)c(OC)c(OC)c2)o1	/	/	/	3	/	/
Cc1cccc(C(=O)NCCC(=O)Nc2ccc(F)c([N+](=O)[O-])c2)c1	1	54*	1	1	i	68*
O=S(=O)(c1ccccc1)n1ccc(-c2cnc(-c3ccccc3)s2)n1	1	63*	-4	-1	i	58*
Cc1ccc2c(c1)NC(=O)[C@@]1(C)[C@@H](c3ccccc3)[C@H]3COc4ccccc4[C@@H]3N1C2=O	0	68*	-2	7	i	27
CC(C)c1ccc(CCNC(=O)c2ccc([N+](=O)[O-])cc2)cc1	43	66*	-1	-1	i	73*
CCOc1ccccc1N(CC)C(=O)c1ccc2c(=O)n3c(nc2c1)CCCCC3	-1	57*	0	-8	?	77*
